Experimental data taken from PubChem BioAssay (NCI).
Where “and” joins values, the source holds several entries; their conditions need not be identical. Identical values can stand only once. Compounds without any hit were thinned out: in the full panel of roughly 79,000, 15% have a hit. A structure can be active in one record and inactive in another. Calls of active or inactive are those of the source. No stated cut-off is given here; in the data, active means growth inhibition above about 70%; inactive means the rest.

Assay: NCI Yeast Anticancer Drug Screen. Data for the cln2 rad14 strain (AID 165);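 further: 0% = growth equal to vehicle treated cultures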
Conditions: S. cerevisiae cln2 rad14 strain, at 50.0 µM, stronger effect = higher value
Outline: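 The screen exposed genetically defined yeast (cln2 rad14) to test compounds and scored growth inhibition relative to vehicle-treated controls.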
For O=c1[nH]cnc2[nH]cc(CN3CCCCC3)c12, the growth inhibition was 33.2% (inactive). For NCCBr, the growth inhibition was -23.7% (inactive) and -8.9% (inactive). With CSc1ncc(COP(=S)(OCc2cnc(SC)nc2N)OCc2cnc(SC)nc2N)c(N)n1 the growth inhibition was 23.9% (inactive). In the case of O=[N+]([O-])c1ccc(O)c(Cl)c1, the growth inhibition is reported as 52.2% (inactive). In the case of CCN(CC)CC(=O)c1ccc2c(ccc3ccccc32)c1, the growth inhibition is reported as 99.3% (active). With Cc1ccc([C@H]2N[C@@H]2c2ccccn2)cc1 the growth inhibition was 30.1% (inactive). With CCC1(C2=CCCCC2)C(=O)NC(=S)NC1=O the growth inhibition was -32.4% (inactive) and -0.6% (inactive). In the case of Cn1cnc(C(=N)[Se])c1N, the growth inhibition is reported as -24.8% (inactive). With CCOC(=O)NC(=S)[S][Sb]([S]C(=S)NC(=O)OCC)[S]c1nc2ccc(N=Nc3ccc(NS(=O)(=O)c4ccc(NC(=O)C(N5CC5)(N5CC5)N5CC5)cc4)cc3)cc2s1 the growth inhibition was 99% (active). With COc1ccccc1/C=C(/C)[N+](=O)[O-] the growth inhibition was 99.5% (active). With O=c1oc2ccccc2c(O)c1C(c1ccc(OCc2ccccc2)cc1)c1c(O)c2ccccc2oc1=O the growth inhibition was 62.2% (inactive). For COc1cc(N(CCCl)CCCl)ccc1C=Nc1cccc(Cl)c1, the growth inhibition was 81.6% (active). In the case of O=[N+]([O-])c1cc2c([N+](=O)[O-])cccc2o1, the growth inhibition is reported as 97.3% (active). With ClCCN(CCCl)c1ccc(C2N(Cc3ccc(N(CCCl)CCCl)cc3Cl)CCCN2Cc2ccc(N(CCCl)CCCl)cc2Cl)cc1 the growth inhibition was 22.1% (inactive). With CCN(Cc1ccccc1)CC(O)c1ccc(Cl)c(Cl)c1 (centres undefined) the growth inhibition was -23.4% (inactive). In the case of FC1(F)C(Cl)=[C]([Hg][C]2=C(Cl)C(F)(F)C(F)(F)C(F)(F)C2(F)F)C(F)(F)C(F)(F)C1(F)F, the growth inhibition is reported as 19.9% (inactive). With CCn1c(O)c(C(=O)NC(C)c2ccc([N+](=O)[O-])cc2)c(=O)n(CC)c1=S (centres undefined) the growth inhibition was 88.8% (active). In the case of CC(=O)[O][Hg][c]1ccccc1N, the growth inhibition is reported as 92% (active). With CCC[CH2][Sn]1([CH2]CCC)[O]Cc2nc(C)ccc2[O]1 the growth inhibition was 71.9% (active). In the case of CCCCCCCCCCCCC(=O)[O][Hg][c]1ccccc1, the growth inhibition is reported as 99.3% (active). For CN(C)CC1CC2C3CC=C4CC(O)CCC4(C)C3CCC2(C)C1=O (centres undefined), the growth inhibition was 29.1% (inactive). In the case of CC(=O)O.CC(=O)[O-].CC(=O)[O-].[Co+3].[NH-]CC[NH-].[NH-]CC[NH-], the growth inhibition is reported as 31.6% (inactive). With Nc1nc(CCl)cs1 the growth inhibition was 75.8% (active) and -22.8% (inactive). With CC1=CCC2(C)C3CCC4(C)C(O)CCC4C3CCC2(C)C1 (centres undefined) the growth inhibition was 9.1% (inactive). With CC1CCC2(NC1)OC1CC3C4CC=C5CC(O)CCC5(C)C4CCC3(C)C1C2C (centres undefined) the growth inhibition was 87.5% (active) and 98.5% (active). With CCN1CCC(O)(c2ccc(Cl)c(Cl)c2)C(C(=O)c2ccc(Cl)c(Cl)c2)C1 (centres undefined) the growth inhibition was 98.9% (active). In the case of O=C(c1ccccc1)c1c(CC(O)c2ccccn2)n(C(=O)c2ccccc2)c2ccccc12 (centres undefined), the growth inhibition is reported as 65.7% (inactive). For CC(O[Si](c1ccccc1)(c1ccccc1)C(C)(C)C)[C@H](NC(=O)OC(C)(C)C)C(=O)O (some centres undefined), the growth inhibition was 89.6% (active). For CC(C)=CC1CC(C)C2(CCC3(C)CC4C(C(=O)CC4(C)O)/C(C=O)=C\CC32)O1 (centres undefined), the growth inhibition was 93.6% (active). For CC(=O)O[C@H]1C[C@@H]2OC3C=C(C)CCC3(C)[C@@]1(C)[C@@]21CO1 (some centres undefined), the growth inhibition was 92.2% (active) and 6.4% (inactive). With O=C1NC(=O)C([N+](=O)[O-])C(=O)N1 the growth inhibition was 48.5% (inactive). For N#C[S-].[Nd+3].c1ccc(-c2ccccn2)nc1.c1ccc(-c2ccccn2)nc1.c1ccc(-c2ccccn2)nc1, the growth inhibition was 92.5% (active). With CC(=O)Nc1ccccc1[As](O[As](c1ccccc1)c1ccccc1NC(C)=O)c1ccccc1 (centres undefined) the growth inhibition was 99.4% (active). With Oc1cccc[c]1[Hg][Cl] the growth inhibition was 98.6% (active). In the case of Nc1nc(N)c(-c2ccc(Cl)c(Cl)c2)c(CCc2ccc(CNC(=O)Nc3ccc(S(=O)(=O)F)cc3)cc2)n1, the growth inhibition is reported as 25.8% (inactive). For C1CC[N-]CC1.CC(=N\O)/C(C)=N/O.CC(=N\O)/C(C)=N/O.OC1[CH-]CCCC1.[Co+2], the growth inhibition was 76% (active). With CC(=O)OC1C2(CC3N4C(=O)C5(CO)SSC4(CC31O)C(=O)N5C)OC(C)C(C)(C)C2=O (centres undefined) the growth inhibition was 88.6% (active). In the case of C[C@H]1C/C=C/[C@H]2[C@@H]3O[C@]3(C)[C@@H](C)[C@H]3[C@H](Cc4ccccc4)NC(=O)[C@]32OC(=O)O/C=C/[C@@](C)(O)C1=O, the growth inhibition is reported as 67.3% (inactive). For C1CC[N-]CC1.[Cl][Au]([Cl])[Cl], the growth inhibition was 60.4% (inactive).
